Records with an inconclusive call do not appear. Unmarked numbers belong to inactive results. Active and inactive are the calls of the source. The call rests on the fitted dose curve; in most records, active means well fitted cell-killing curve with a large enough effect; inconclusive means small, poorly fitted or top-dose-only effect, or effect the other way; inactive means no such curve, though single readings can be large or run the other way. Starred links: 1 amine or outer side, 2 acyl side, 3 side chain; linkers in the order of their positions; H or OH if unused. Positions of bridges follow the written chain, without caps; N, C: chain ends. Non-standard residues stand in square brackets, D forms with d. Residues, ends and D or L forms follow the SMILES beside them. Chains are numbered I, II in the order given. Actinocin(9to1) = Cc1c2oc3c(C)ccc(C(=O)[*:1])c3nc-2c(C(=O)[*:2])c(N)c1=O; NMeV = CN[CH](C(=O)O)C(C)C; Sar = CNCC(=O)O
Potency means the concentration at half of the fitted maximal effect.

One experiment is described as follows: Quantitative High-Throughput drug screen in 47 multiple myeloma cell lines against the NCATS MIPE library collection: FR4_PLB cell viability assay (AID 1918924; further: nearly all actives have a fitted effect of over 35% in size). Conditions: FR4_PLB myeloma cells viability, CellTiter-Glo ATP, 48 h; series mostly up to 45.8 µM. The essentials:
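Inhibition of cell viability is measured here. Each line was plated at 500 cells per well, treated with MIPE 4.0 drugs, kept 48 hours at 37C, then assayed for ATP content by CellTiter-Glo luminescence.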
(In general: Cellular ATP, detected with luciferase, serves as a proxy for viable cell number.)
Turning to `CC(=O)OCC(=O)[C@@]12N=C(C)O[C@H]1C[C@H]1[C@@H]3CCC4=CC(=O)C=C[C@]4(C)[C@@H]3[C@@H](O)C[C@@]12C`, the Potency result was “inactive”.

As for `O=S(=O)(O)CCSSCCS(=O)(=O)O`, the Potency entry was “inactive”.

On to `COc1cc(OC)c(C=CS(=O)(=O)Cc2ccc(OC)c(NCC(=O)O)c2)c(OC)c1`, for which the Potency is 118 nM (active).

As for `O=C(C=Cc1ccc(CN(CCO)CCc2c[nH]c3ccccc23)cc1)NO`, the Potency was 74.3 nM (active).

`O=C1CSC(=O)N1C(CCc1ccncc1)COc1ccc(-c2cccc([N+](=O)[O-])c2)cc1` (stereo unspecified): the Potency was 18700 nM (active).

In the case of `COc1cc(OC)c(NC(=O)Nc2cc(C)on2)cc1Cl`, the Potency entry was “inactive”.

For the compound `CC[C@]12C=CCN3CC[C@@]4(c5cc([C@@]6(C(=O)OC)C[C@H]7C[C@@H](C(C)(F)F)CN(Cc8c6[nH]c6ccccc86)C7)c(OC)cc5N(C)[C@H]4[C@@](O)(C(=O)OC)[C@H]1OC(C)=O)[C@@H]32`, the Potency was 1.7 nM (active).

For `C=C(C)[C@@H]1CC[C@]2(C(=O)O)CC[C@]3(C)[C@H](CC[C@@H]4[C@@]5(C)CC[C@H](O)C(C)(C)[C@@H]5CC[C@]43C)[C@@H]12`, the Potency entry is “inactive”.

A short description of another experiment: Quantitative High-Throughput drug screen in 47 multiple myeloma cell lines against the NCATS MIPE library collection: Delta47_JCRB cell viability assay (AID 1918925; further: nearly all actives have a fitted effect of over 45% in size;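 on viability (% of DMSO): 0% = media-only wells and 100% = DMSO-only wells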). To be noted: Delta47 myeloma viability, CellTiter-Glo ATP, 48 h; series mostly up to 45.8 µM. The gist of the method:
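Steps: seed 500 cells per well; pin-transfer MIPE 4.0 library; incubate 48 h at 37C, 5% CO2, humidified; add CellTiter-Glo, 5 min room temperature; read luminescence.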
On to `N#Cc1cc(NC(=O)Nc2nnc(-c3ccncc3)s2)ccc1-c1cn[nH]c1`, for which the Potency entry is “inactive”.

`Cc1cnc(NC(=O)Nc2cc(Br)c(C)cc2OC[C@@H]2CNCCO2)cn1`: the Potency is 5.26 µM (active).

As for `CC(=O)O[C@H]1C[C@@H]2CC[C@H]3[C@H]4C[C@H]([N+]5(C)CCCCC5)[C@@H](OC(C)=O)[C@@]4(C)CC[C@@H]3[C@@]2(C)C[C@H]1[N+]1(C)CCCCC1`, the Potency entry is “inactive”.

As to `CC(C)(C)[C@H](NC(=O)c1ccc(N)c(Cl)c1)C(=O)N1CCC[C@@H]1C(=O)N[C@H](C#N)CC(=O)O`, the viability (% of DMSO) was 119% [at 3.51 µM].

In the case of `CCc1c(O)cc(O)c(C(=O)c2ccc(OCCN3CCOCC3)c(OC)c2)c1CC(=O)N(CCOC)CCOC`, the Potency was 1.66 µM (active).

As to `O=C1NC(=O)[C@@H](c2cn3c4c(cccc24)CCC3)[C@H]1c1c[nH]c2ccccc12`, the Potency is 0.235 µM (active).

For the compound `O=C(O)CCCCC(CCSCc1ccccc1)SCc1ccccc1` (stereo unspecified), the Potency entry is “inactive”.

Consider `Nc1ccn(C[C@@H](CO)OCP(=O)(O)O)c(=O)n1`, for which the Potency result was “inactive”.

As for `O=C(O)[C@H](CC(=O)N1C[C@@H]2CCCC[C@H]2C1)Cc1ccccc1`, the Potency result was “inactive”.

As to `OCC(O)C(O)C(O)CO` (stereo unspecified), the Potency entry was “inactive”.

Take `Cc1c2oc3c(C)ccc(C(=O)NC4C(=O)NC(C(C)C)C(=O)N5CCCC5C(=O)N(C)CC(=O)N(C)C(C(C)C)C(=O)OC4C)c3nc-2c(C(=O)NC2C(=O)NC(C(C)C)C(=O)N3CCCC3C(=O)N(C)CC(=O)N(C)C(C(C)C)C(=O)OC2C)c(N)c1=O` (stereo unspecified) (I: TVP[Sar][NMeV] / II: TVP[Sar][NMeV]; ester I:1-I:C, II:1-II:C; linker I:N-II:N via Actinocin(9to1); configuration not given here): the Potency result was “inactive”.

With `COC1=C2C[C@@H](C)C[C@H](OC)[C@@H](O)[C@@H](C)C=C(C)[C@H](OC(N)=O)[C@@H](OC)C=CC=C(C)C(=O)NC(=CC1=O)C2=O`, the Potency was 0.132 µM (active).

On to `CC(=O)N1CCN(c2ccc(OCc3nn(C)c(C)c3-c3cccc4c(CCCOc5cccc6ccccc56)c(C(=O)O)n(Cc5cccnc5)c34)cc2)CC1`, for which the Potency is 0.332 µM (active).

Regarding `O=C1NC(O)CCN1[C@@H]1O[C@H](CO)[C@H](O)[C@H]1O` (stereo partly specified), the Potency result is “inactive”.

As for `CCNC(=O)Nc1ccc(-c2nc3c(c(N4CCOC[C@H]4C)n2)CCN(C2COC2)C3)cc1`, the Potency is 0.743 µM (active).

For `O=C1c2cccc(O)c2C(=O)c2c(O)cc(CO)cc21`, the Potency result is “inactive”.

As for `O=C1NC(=O)C(=Cc2ccc3nccc(-c4ccncc4)c3c2)S1`, the Potency was 0.0332 µM (active).

As for `CN(C)c1ccc2cc(C(=O)N[C@@H](CCCN=C(N)CCl)C(=O)NCc3ccccc3)ccc2c1`, the Potency is 18.7 µM (active).

For the compound `Cn1cc(C2=C(c3c4n(c5ccccc35)CCC(CN)C4)C(=O)NC2=O)c2ccccc21` (stereo unspecified), the Potency is 5.26 µM (active).

Turning to `Cn1cc(C[C@@H](N)C(=O)O)c2ccccc21`, the Potency entry is “inactive”.

For the compound `OCc1ccccc1O[C@@H]1O[C@H](CO)[C@H](O)[C@H](O)[C@H]1O`, the Potency is 13.2 µM (active).

On to `N#CC(=C(N)Sc1ccc(N)cc1)c1ccccc1C(F)(F)F`, for which the Potency is 5.9 µM (active).

For the compound `CS[C@H]1SC[C@@H]2C(=O)N(C)[C@H](C(C)C)C(=O)OC[C@H](NC(=O)c3cnc4ccccc4n3)C(=O)N[C@H](C)C(=O)N(C)[C@@H]1C(=O)N(C)[C@H](C(C)C)C(=O)OC[C@H](NC(=O)c1cnc3ccccc3n1)C(=O)N[C@H](C)C(=O)N2C`, the Potency was 0.001 µM (active).

The record behind these values is PubChem BioAssay (NCATS).
